Experimental data taken from PubChem BioAssay (NCI).
The panel holds about 83,000 compounds, 20% with a hit somewhere; the sample as a whole holds those more often.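 Results are percent growth after 48 hours of single-concentration exposure. 100 means growth as in untreated cells, lower positive values show inhibition; negative values down to -100 show cell death.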 Values without a mark were called inactive. Calls of active or inactive are those of the source. Rule for the calls: active = growth percent below 10; inactive = the rest.

Key:
Assay in all cases: NCI-60 one-dose screen, 48 h (100 = growth as untreated, 0 = no growth, -100 = all killed)
Details in all cases: 10 µM
NCI-H23 lung = test system: NCI-H23 lung
NCI-H226 lung = test system: NCI-H226 lung
NCI-H460 lung = test system: NCI-H460 lung
NCI-H522 lung = test system: NCI-H522 lung
A549/ATCC NSCLC = test system: A549/ATCC NSCLC
786-0 renal = test system: 786-0 renal
COLO 205 colon = test system: COLO 205 colon
DU-145 prostate = test system: DU-145 prostate
K-562 leukemia = test system: K-562 leukemia
MALME-3M melanoma = test system: MALME-3M melanoma
MDA-MB-231 breast = test system: MDA-MB-231 breast
RXF 393 renal = test system: RXF 393 renal
SF-268 CNS = test system: SF-268 CNS
SF-295 CNS = test system: SF-295 CNS
SF-539 CNS = test system: SF-539 CNS
M14 melanoma = test system: M14 melanoma
HOP-92 NSCLC = test system: HOP-92 NSCLC
UACC-257 melanoma = test system: UACC-257 melanoma

Compound	growth (NCI-H23 lung)	growth (NCI-H226 lung)	growth (NCI-H460 lung)	growth (NCI-H522 lung)	growth (A549/ATCC NSCLC)	growth (786-0 renal)	growth (COLO 205 colon)	growth (DU-145 prostate)	growth (K-562 leukemia)	growth (MALME-3M melanoma)	growth (MDA-MB-231 breast)	growth (RXF 393 renal)	growth (SF-268 CNS)	growth (SF-295 CNS)	growth (SF-539 CNS)	growth (M14 melanoma)	growth (HOP-92 NSCLC)	growth (UACC-257 melanoma)
COc1cc2c3c(n(C4CCNCC4)c(=O)c2cc1OC)-c1cc2c(cc1C3=O)OCO2	-59.4% (active)	-43.8% (active)	-66.2% (active)	-44.3% (active)	-53.7% (active)	-60% (active)	-83% (active)	-92.8% (active)	-48.8% (active)	-68.4% (active)	-69.1% (active)	-56.4% (active)	-60% (active)	-70.7% (active)	-65.8% (active)	-76.1% (active)	–	–
CCOC(=O)c1sc2ncnc(Nc3ccc4c(cnn4C(=O)Nc4ccc(C)c(Cl)c4)c3)c2c1C	91.4%	87.6%	114%	68.8%	72.7%	89.6%	110%	102%	102%	91.1%	96.5%	99.3%	103%	102%	104%	103%	–	–
COc1ccc(C(=O)CSc2nc(-c3cc(OC)ccc3OC)cc(-c3ccc(OC)cc3)c2C#N)cc1	91.6%	88.4%	127%	81.6%	78.6%	94.4%	98.8%	108%	102%	110%	102%	107%	90%	100%	86.5%	93.9%	–	–
COc1cc2c3c(n([C@@H]4CCOC4)c(=O)c2cc1OC)-c1cc2c(cc1C3=O)OCO2	22.8%	24.2%	4.11% (active)	17.5%	30.4%	7.24% (active)	38.8%	24.2%	55%	75.6%	91%	52.4%	35%	1.17% (active)	-3.51% (active)	16.5%	–	–
CCOC(=O)c1sc2ncnc(Nc3ccc(NC(=O)Nc4ccc(Cl)cc4)cc3)c2c1C	52.2%	87.3%	41.1%	54.1%	54.5%	52.3%	53%	54%	83.7%	26.4%	23.8%	19.4%	72.1%	33.1%	-1.23% (active)	64.8%	–	–
COc1ccc(CCN2CCC(Nc3nc4ccccc4n3Cc3ccc(F)cc3)CC2)cc1	47.1%	60%	1.57% (active)	–	28.7%	-96.5% (active)	-65.7% (active)	46.4%	–	-79.5% (active)	-31.5% (active)	-67.8% (active)	27.7%	-85.7% (active)	-81% (active)	-99.4% (active)	-20.1% (active)	-81.7% (active)
CN1CCc2c(sc3nc4n(-c5ccc(Cl)cc5)cnn4c(=O)c23)C1	91.8%	92.2%	124%	94.1%	88.2%	96.4%	97.7%	110%	106%	97%	98.7%	122%	95.6%	102%	106%	96.8%	–	–
CN1CCN(C2=Nc3ccccc3Oc3ccc(Cl)cc32)CC1	105%	111%	105%	–	94.8%	87.4%	–	108%	–	91.7%	76%	108%	109%	94.8%	111%	103%	80.4%	96.5%
Cc1ccc(-n2c(C)nn3c(=O)c4c5c(sc4nc23)CN(C)CC5)cc1	97.4%	98.3%	109%	71.5%	73.7%	86.3%	103%	99.8%	100%	93.7%	96.3%	105%	94.1%	98.1%	101%	95.8%	–	–
Cn1c2ccccc2c2c3[nH][nH]c(=O)c3c3c4ccccc4[nH]c3c21	19.2%	65.8%	-28.2% (active)	4.72% (active)	56.9%	23%	59%	10.5%	32.3%	92.3%	19.8%	-36.7% (active)	25%	81.3%	-20.8% (active)	17.4%	–	–
